According to PubChem BioAssay (NCATS):
Results filed as inconclusive are left out. Where a call stands in place of a potency, no number is given. Active and inactive are the calls of the source. Calls follow the shape of the dose curve; as a rule, active = well fitted inhibition curve with a large enough effect; inconclusive = small, poorly fitted or top-dose-only effect; inactive = no such curve, though single readings can be large or run the other way.

Experiment: NS1 protein of Zika virus - qHTS assay to identify small molecule inhibitors in human HEK 293 cells (AID 1347053); also: nearly all actives have a fitted effect of over 55% in size
Conditions: HEK293 ZIKV MR766 infection, NS1 TR-FRET, 24 h; series mostly up to 46.1 µM
Text: National Center for Advancing Translational Sciences [NCATS]
Johns Hopkins University School of Medicine
The non-structural 1 (NS1) protein of zika virus is known to associate with the viral replication complex. This cell-based TR-FRET ZIKV NS-1 assay measures the increased NS-1 protein in human HEK 293 cells after a 24-hour Zika virus infection by a TR-FRET assay readout. A decrease in the Time-resolved fluorescence energy transfer (TR-FRET) signal in this assay by small molecule treatment indicates an inhibitory effect of the small molecule on the expression of Zika virus NS1 correlating with Zika virus replication.
HEK 293 cells were cultured in EMEM (ATCC, Cat. # 30-2003) medium with 10% fetal bovine serum (GE healthcare Life Sciences, Cat. # SH30071.03), and 1% Pen/Strep (Gibco, Cat. # 15140-122). Cells were seeded in the assay plate and incubated at 37 C with 5% CO2 for 20 hours. Compounds were added to cells and incubated for one hour before addition of ZIKV MR766 strain solution to cells (MOI = 0.5). After an incubation at 37 C for 24 hours, the reagent mixture of TR-FRET ZIKV NS1 assay using two anti-ZIKV NS1 antibodies was added to assay plates. The TR-FRET signals in assay plates were measured using an Envision plate reader (PerkinElmer). Data were normalized by using the cell-containing wells without ZIKV as a negative control (0% NS-1) and wells containing ZIKV infected cells as a positive control (100% NS-1 level).

SMILES | Potency
CNC[C@H](O)c1cccc(O)c1 | inactive
Cc1cccc(-c2[nH]c(C(C)(C)C)nc2-c2ccc3nccnc3c2)n1 | inactive
Nc1nc2ccc(OC(F)(F)F)cc2s1 | inactive
COc1cccc2cc(-c3nc(C4CCC(C(=O)O)CC4)n4ncnc(N)c34)[nH]c12 (stereo not given) | inactive
Cc1ccnc(NS(=O)(=O)c2ccc(NC(=O)Nc3ccc(S(=O)(=O)Nc4nccc(C)n4)cc3)cc2)n1 | inactive
Cc1ccccc1C(OCCN(C)C)c1ccccc1 (stereo not given) | inactive
NCCc1ccc(O)c(O)c1 | inactive
Cc1cn[nH]c1 | inactive
Cn1cnc2c(F)c(Nc3ccc(Br)cc3Cl)c(C(=O)NOCCO)cc21 | inactive
CC[C@H](Nc1ncnc2nc[nH]c12)c1nc2cccc(F)c2c(=O)n1-c1ccccc1 | inactive
CCCn1c(=O)c2[nH]c(C34CC5CC3C[C@@H](C5)C4)nc2n(CCC)c1=O | inactive
CCc1ccc(CCOc2ccc(CC3SC(=O)NC3=O)cc2)nc1 (stereo not given) | inactive
O=NN(CCCl)C(=O)NCCCl | inactive
Cc1cc([C@@H](C)Nc2ccccc2C(=O)O)c2nc(N3CCOCC3)cc(=O)n2c1 | inactive
COc1ccc2c3n(c(=NC(=O)c4cccnc4)nc2c1OC)CCN3 | inactive
Cc1ccc(NC(=O)c2cccc(C(C)(C)C#N)c2)cc1Nc1ccc2ncn(C)c(=O)c2c1 | inactive
CC(C)(Sc1ccc(CCN(CCCCC2CCCCC2)C(=O)NC2CCCCC2)cc1)C(=O)O | inactive
Nc1nccc(-c2ccc3noc(-c4ccc(Cl)cc4)c3c2)n1 | inactive
C[C@H](NC(=O)Cc1cc(F)cc(F)c1)C(=O)N[C@@H]1C(=O)N(C)c2ccccc2-c2ccccc21 | inactive
NC(=O)C1CCCc2c1[nH]c1ccc(Cl)cc21 (stereo not given) | inactive

SMILES | Potency
CCn1c(-c2nonc2N)nc2c(C#CC(C)(C)O)ncc(OC[C@H]3CCCNC3)c21 | inactive
C[C@]12CC[C@H](O)CC1=CC[C@@H]1[C@H]2CC[C@]2(C)C(c3cccnc3)=CC[C@H]12 | inactive
CN(C(=O)c1ccc(F)cc1C(F)(F)F)C1CCN(c2nnc(-c3ccnn3C)c3ccccc23)CC1 | inactive
Cn1cnc([N+](=O)[O-])c1Sc1ncnc2nc[nH]c12 | inactive
Cc1cc(Nc2nc(N[C@@H](C)c3ncc(F)cn3)ncc2Cl)n[nH]1 | inactive
Cc1[nH]c(=O)c(C#N)cc1-c1ccncc1 | inactive
O=C(C=Cc1ccc(/C=C/C(=O)Nc2ccc(C3=NCCN3)cc2)cc1)Nc1ccc(C2=NCCN2)cc1 | inactive
OCCn1cc(-c2cnc3nnn(Cc4ccc5ncccc5c4)c3n2)cn1 | inactive
CN[C@@H](C)C(=O)N[C@H]1CCCC[C@H]2CC[C@@H](C(=O)N[C@@H](c3ccccc3)c3cn(CCCCc4ccc(CCCCn5cc([C@@H](NC(=O)[C@@H]6CC[C@@H]7CCCC[C@H](NC(=O)[C@H](C)NC)C(=O)N76)c6ccccc6)nn5)cc4)nn3)N2C1=O | inactive
CNC(=O)c1ccc(C)c(-n2c(C)cc(OCc3ccc(F)cc3F)c(Br)c2=O)c1 | inactive
C[C@]12CCC(=O)C=C1CC[C@@H]1[C@@H]2[C@@H](O)C[C@@]2(C)[C@H]1CC[C@]2(O)C(=O)CO | inactive
CN(C)C(=O)c1ccc(S(=O)(=O)c2ccc(NC(=O)[C@@](C)(O)C(F)(F)F)c(Cl)c2)cc1 | inactive
COCCNCCCn1c(C(=O)CF)c(-c2ccc(C)cc2)c2c(N)ncnc21 | inactive
Cc1n[nH]c(C)c1Cc1sc2c(c1C(=O)N1C[C@H](O)CO1)c(=O)n(C)c(=O)n2CC(C)C | inactive
O=C1CCC(N2C(=O)c3ccccc3C2=O)C(=O)N1 (stereo not given) | inactive
Nc1nc2[nH]cc(CCc3ccc(C(=O)N[C@@H](CCC(=O)O)C(=O)O)cc3)c2c(=O)[nH]1 | inactive
NC(=O)c1ccc(I)c([N+](=O)[O-])c1 | inactive
COc1cc(Nc2ncc3c(n2)-c2ccc(Cl)cc2C(c2c(F)cccc2OC)=NC3)ccc1C(=O)O | inactive
O=C(Nc1ccc(F)c(C(F)(F)F)c1)Nc1nnc(-c2ccncc2)s1 | inactive
CC1(C)SCCN(S(=O)(=O)c2ccc(OCC#CCO)cc2)[C@@H]1C(=O)NO | inactive
